# Compound activity as filed in PubChem BioAssay.
# Hits are enriched below; roughly 1.4% of the tested compounds scored in any of these assays.
# mIDH1 inhibitor: blocks human mutant IDH1 R132H enzyme; actives 0.093% (n = 390,000); Potency, µM (series often up to 76.6 µM), inactives show at the top dose activity change, negative = inhibition, most hits filed as inhibitors; IDH1-R132H enzyme, NADPH consumption, diaphorase/resazurin fluorescence; O75874; AID 602179; note: potency is the fitted concentration of half-maximal effect; nearly all actives have a fitted effect of over 65% in size
#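 IDH1-R132H (0.5 ug/mL) preincubated 30 min with compound, then NADPH (0.016 mM) and alpha-KG (2 mM) added; 80 min at RT, pH 7.5. Remaining NADPH coupled via diaphorase/resazurin to fluorescence (540/590 nm); concentration-response curves normalized to no-enzyme control.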
# GLS inhibitor: blocks human kidney-isoform glutaminase activity | GLS enzymatic activity, qHTS titration | actives 0.21% (n = 410,000) | Potency, µM (highest dose often 45.5 µM), inactives show at the highest dose activity change, negative = inhibition, actives largely listed as inhibitors; note: potency is the fitted concentration of half-maximal effect
# Target sequence (O94925 whole entry, looked up, canonical isoform): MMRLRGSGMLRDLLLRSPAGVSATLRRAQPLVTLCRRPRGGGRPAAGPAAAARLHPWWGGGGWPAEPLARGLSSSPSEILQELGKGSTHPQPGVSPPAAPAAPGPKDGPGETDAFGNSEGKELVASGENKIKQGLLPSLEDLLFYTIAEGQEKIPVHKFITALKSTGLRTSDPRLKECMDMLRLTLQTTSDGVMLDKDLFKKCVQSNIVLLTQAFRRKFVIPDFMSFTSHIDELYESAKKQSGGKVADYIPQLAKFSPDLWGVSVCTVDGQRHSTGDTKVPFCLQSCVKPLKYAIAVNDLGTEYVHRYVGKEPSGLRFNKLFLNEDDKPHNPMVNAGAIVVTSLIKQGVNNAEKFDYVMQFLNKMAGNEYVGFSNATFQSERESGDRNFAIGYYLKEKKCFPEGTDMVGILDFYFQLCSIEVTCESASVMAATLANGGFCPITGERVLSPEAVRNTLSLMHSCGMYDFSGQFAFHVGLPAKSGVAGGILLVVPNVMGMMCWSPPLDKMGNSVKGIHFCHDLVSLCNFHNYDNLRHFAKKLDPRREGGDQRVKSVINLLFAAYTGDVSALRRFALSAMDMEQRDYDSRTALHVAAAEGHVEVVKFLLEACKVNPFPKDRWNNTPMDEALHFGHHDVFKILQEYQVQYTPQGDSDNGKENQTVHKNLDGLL
#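 Compounds were pin-transferred onto hKGA, after which L-glutamine (1 mM solution) and a detection mix of glutamate oxidase, HRP and Amplex Red were added. Initial and 30 min RT fluorescence reads were collected.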
# LDHA inh: inhibitors of human lactate dehydrogenase A | purified LDHA, NADH/diaphorase-resazurin fluorescence; hits give low values | activity change, % (values are at about 110 or 230 µM) | actives 0.15% (n = 480,000) | P00338; in the data active = activity change below about -30%; inconclusive = mostly about -25% to -30%;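 note: plate controls were DMSO wells for no effect and wells without enzyme for full effect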
#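 Human LDH5 at 2 nM final in Tris HCl pH 7.4 with 0.06 mM NADH and 0.2 mM pyruvate, reacted 5 minutes at room temperature. Remaining NADH coupled via diaphorase/resazurin; resorufin fluorescence read at 0 and 20 minutes, normalized to enzyme-free and DMSO wells.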
# PKM2 act: activators of human pyruvate kinase M2. purified PKM2, Kinase-Glo ATP luminescence, activation; response scale: 0% is enzyme alone, no compound. AID 1631. Potency, µM (titrated, usually from 57.5 µM), for inactives: top-dose activation, hits mostly activators. actives 0.34% (n = 260,000). P14618; note: potency is the fitted concentration of half-maximal effect; nearly all actives have a fitted effect of over 55% in size
#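 ATP formation by purified human PK-M2, quantified via coupled luciferase luminescence after 1 h at room temperature with 0.1 mM ADP and 0.5 mM PEP final.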
# rTrxR1 inhibitor: blocks rat thioredoxin reductase 1. O89049. recombinant rTrxR1, NADPH fluorescence consumption, selenite substrate. Potency, µM (doses to about 114 µM), without a hit: top-dose activity change, negative = inhibition, actives largely listed as inhibitors. actives 1% (n = 390,000). AID 588453; note: potency is the fitted concentration of half-maximal effect; nearly all actives have a fitted effect of over 65% in size
#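 Rat TrxR1 (90 nM in the dispensed reagent) was pre-reduced with 400 uM NADPH for 5 min at room temperature, then incubated with compound for 15 min. After 400 uM selenite was added, NADPH fluorescence (Ex 340/Em 450 nm) was followed for 8 min.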
# TrxR1 substrate: is turned over as a substrate by rat TrxR1; O89049; purified TrxR1 substrate turnover, NADPH consumption readout; Potency, µM (top dose mostly 114 µM), inactives show at the top dose activity change, negative = substrate turnover; actives 0.01% (n = 390,000); note: potency is the fitted concentration of half-maximal effect; nearly all actives have a fitted effect of over 50% in size
#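 Rat TrxR1, dispensed at 90 nM, was prereduced with 400 uM NADPH (final) for 5 min at ~22 deg C, then incubated with compound 15 min before 400 uM selenite. A first-read NADPH fluorescence drop versus no-compound background flagged substrates.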
# Starred values were filed as active, the others as inactive; ? = inconclusive; . = not tested or not shown; ! = not confirmed by another sample; [ ] = dose if it differs, or a comment. Unless noted, calls come from the whole dose curve; as a rule, active = well fitted curve in the direction sought with a large enough effect; inconclusive = small, poorly fitted or top-dose-only effect, or another doubt; inactive = no such curve, though single readings can be large; an effect the other way counts as inactive or inconclusive. Unless noted, % is set by controls: 0 for no effect and ±100 for the full control effect.
SMILES,mIDH1 inhibitor,GLS inhibitor,LDHA inh,PKM2 act,rTrxR1 inhibitor,TrxR1 substrate
CC(C)(C#N)C(=O)NCc1ccc(OCC(F)(F)F)cc1,.,.,0,.,.,.
Cc1cc(C)cc(Cn2ncc(Cl)c(Cl)c2=O)c1,7%,3%,-7,5%,6.3µM*,4%
CCOC(=O)N1CCc2c(sc3c2C(=O)NC(c2cccc4ccccc24)N3)C1 (stereo not given),.,.,2,.,.,.
Cc1ccc(NC(=O)N/C=C/c2ccco2)cc1,9%,-16%,7,12%,16µM*,18%
CCOC(=O)C(C(=O)OCC)C(C(=O)OCC)N1CCOCC1 (stereo not given),5%,12%,0,16%,1.3µM*,6%
O=c1c(=O)n(O)c2ccccc2n1O,1%,13µM*,5,10%,0%,2%
Brc1ccc(Nc2nc(-c3cccnc3)cs2)cc1,5%,?,-6,2%,10%[57.1 µM],-3%
O=C(NCc1ccccc1)c1nc(S(=O)(=O)Cc2ccccc2)ncc1Cl,-4%,-1%,3,.,2.8µM*!,-2%
CC[n+]1ccc(C[n+]2ccccc2)c2ccccc21,2%,1%,-40*,-32%,?,-13%
COc1ccc(Cc2nnc(NN)[nH]c2=O)cc1OC,1%,22µM*,-2,.,14%[57.1 µM],10%[57.1 µM]
COc1ccc(CCNC(=O)CN(c2ccc(Br)c(C)c2)S(C)(=O)=O)cc1OC,.,.,10,.,.,.
Cc1ccccc1-c1nn(-c2ccc(F)cc2F)cc1CNCCN(C)C,2%,-10%,3,1%,10%[57.1 µM],-6%
CCOc1ccc(N/C(=C\C(=O)c2ccccc2)c2ccccc2)cc1,.,.,0,.,.,.
COC(=O)Cc1c(C)c2ccc(OCc3ccccc3Cl)cc2oc1=O,.,.,1,.,.,.
Cn1nnnc1Sc1ncnc2scc(-c3cccs3)c12,.,-19%,-7,.,45µM*,0%
O=C(CCc1ncc(-c2ccc(F)cc2F)o1)NCc1ccco1,.,.,3,.,.,.
COc1ccc(C(=O)n2nc(-c3ccco3)nc2NCc2cccs2)cc1,4%,-1%,-1,.,22µM*,-1%
O=C1CSC(=S)N1/N=C/C=C/c1ccccc1,0%,19%,-3,3%,28µM*,-7%
C=CCN(C)Cc1cccc(OC)c1OC,.,.,5,.,.,.
Cc1ccc(/C=C/C(=O)OCC(=O)NC(C)c2ccccc2)o1 (stereo not given),7%,-8%,3,.,50µM*,-8%
Cc1ccc(-n2ncc3c(N4CCCC(C)C4)ncnc32)c(C)c1 (stereo not given),2%,4%,-2,12%,15%,6%
COC(=O)/C(=C/c1c[nH]c2ccccc12)[N+](=O)[O-],-1%,19%,2,5%,13µM*,6%
CCOC(=O)/C=C1\CN(Cc2cc(OC)c(OC)c(OC)c2)S(=O)(=O)c2ccc(C(F)(F)F)cc21,12%,-4%,3,1%,50µM*!,0%[57.1 µM]
O=C(Nc1ccc(Cl)c(Cl)c1)c1ccc(Cn2c(=O)[nH]c3ccsc3c2=O)cc1,-14%,5%,-32*,-2%,10%[57.1 µM],10%[57.1 µM]
COC(=O)CCCN(C)C(=O)c1cc(-c2ccncc2)nc2ccccc12,.,.,-4,.,.,.
SMILES,mIDH1 inhibitor,GLS inhibitor,LDHA inh,PKM2 act,rTrxR1 inhibitor,TrxR1 substrate
Nc1ccc(O)c(C(=O)O)c1,.,16µM*,.,.,.,.
C/C(=N\NC(=O)c1ccc(C(C)(C)C)cc1)c1ccc(C)cc1C,.,.,5,.,.,.
CC1(C)Cc2c(C#N)c(N3CCN(C(=O)c4ccccc4)CC3)nc(-c3ccco3)c2CS1,-1%,13%,3,?,32µM*,6%
COc1ccc(S(=O)(=O)N2CCC(n3cnc4cc(C(F)(F)F)ccc43)CC2)cc1,3%,-1%,-5,18%,-8%,-7%
Cc1nnc(NC(=O)c2nc(S(=O)(=O)Cc3ccccc3C)ncc2Cl)s1,0%,6%,1,.,50µM*,7%
O=C1C(=Cc2cn(-c3ccccc3)nc2-c2ccc(OCc3ccc(Cl)cc3)cc2)SC(=S)N1CCS(=O)(=O)O,.,8%,-24,.,.,.
O=C(c1ccc(F)cc1)N1CCOCC1,11%,-9%,1,0%,4%,1%
O=Cc1[nH]c2ccccc2c1Cl,.,.,4,.,.,.
O=C1C=CC(=O)N1c1cccc(-c2ccccc2)c1,0%,-20%,-3,3.2µM*,2.5µM*,7%[57.1 µM]
CCOC(=O)CSc1nnc(NCC(=O)OC)c(=O)[nH]1,1%,6%,-2,10%,10µM*,3%
CC(C)=CC(=O)OCC(=O)Nc1ccccc1Cl,0%,-7%,-3,-1%,-13%,-7%
CCOc1cc(/C=C2\C(=O)N(CCc3ccc(OC)c(OC)c3)C(C)=C2C(=O)OC)ccc1O,4%,2%,38,-32%,?,-4%
CC(=O)c1ccc(NC(=O)CN(C)Cc2ccccc2N2CCCCC2)cc1,.,.,6,.,.,.
Cc1cc(C)nc(SCc2nnc(SCC(=O)NCc3ccco3)n2-c2ccccc2)n1,12%,3%,14,0%,50µM*,-2%
CCn1c(=S)[nH]c2ccccc21,6%,15%,-9,3%,89µM*,529%
CCNc1c(NC(=O)Nc2cc(Cl)ccc2C)c(=O)oc2ccccc12,.,.,-2,.,.,.
COc1ccccc1-c1cc(C(F)(F)F)nc(S(=O)(=O)CCCC(=O)Nc2ccc(F)c(Cl)c2)n1,10%,13%,-1,.,75%,80%
O=C(O)CCc1ccc(-c2ccccc2)n1-c1cccc(C(=O)O)c1,4%,10%,-1,.,45µM*,3%
O=C(CC(Nc1cccc(Cl)c1Cl)C(=O)O)c1ccccc1 (stereo not given),0%,7%,-2,5%,40µM*,2%
COc1ccccc1Nc1n[nH]c(=S)s1,-2%,10µM*,-6,-56%,-5%[57.1 µM],12%[57.1 µM]
O=C(OCc1nc2ccccc2s1)C1CCN(S(=O)(=O)c2cccs2)CC1,2%,-8%,-1,8.9µM*,17%,7%
